Laboratory results: PubChem BioAssay AID1347076 (National Center for Advancing Translational Sciences (NCATS), 2019)
The whole screen tested about 400,000 compounds, of which about 13,000 (3.2%) were called active. Roughly 18% stayed inconclusive and do not appear here. This is one part of a sample in which actives are shown more often than they occur. A number with no mark means an inactive call. The call rests on the fitted dose curve; in most records, active means well fitted cell-killing curve with a large enough effect; inconclusive means small, poorly fitted or top-dose-only effect, or effect the other way; inactive means flat fitted curve, though single readings scatter.

Test: qHTS assay for MDR1-selective chemotherapeutics: Primary screen using the drug-selected MDR subline cells KB-V1; further: nearly all actives have a fitted effect of over 60% in size
Conditions: KB-V1 MDR cells viability, CellTiter-Glo, 72 h; series mostly up to 46.1 µM; activity change, negative = cytotoxicity: at the top concentration
How it was run: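 KB-V1, DMEM (no phenol red) + 10% FBS; cpd pin-transferred, titration series; 72 h, 37 degrees C; CellTiter-Glo, luminescence. Data normalized, curve-fit.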
On the % scale 0 is the no-effect control and ±100 the full control effect; potency means the concentration at half of the fitted maximal effect.

Row | Structure (SMILES) | activity change, negative = cytotoxicity [%] | Potency
1 | COc1ccc(-c2nc3cnccn3c2NC2CCCCC2)cc1-c1cccc(Cl)c1 | – | 14.6 µM (active)
2 | COc1ccccc1CC1(C)C(=O)Nc2ccc(OC(F)(F)F)cc21 (configuration not stated) | 22.6 | –
3 | O=C(c1ccc(N2CCOCC2)c([N+](=O)[O-])c1)N1CCN(c2ccccc2F)CC1 | -21.3 | –
4 | Cc1ccc(S(=O)(=O)NCCC(=O)NCc2ccc(Cl)cc2)cc1C | 9.48 | –
5 | C[C@H]1CN([C@@H](C)CO)C(=O)CCCn2cc(nn2)CO[C@@H]1CN(C)S(=O)(=O)c1ccccc1C#N | -13.8 | –
6 | Cc1cccc(-n2c(=O)c3c(C)c(C)sc3n(CC(N)=O)c2=O)c1 | 7.39 | –
7 | COCC(=O)N(C)C[C@H]1Oc2cc(Br)ccc2S(=O)(=O)N([C@H](C)CO)C[C@H]1C | 13.1 | –
8 | CC(C)(O)C1=C[N+](=O)CC=C1 | -2.53 | –
9 | Cn1c(=N)n(CC(O)c2cccs2)c2ccccc21 (configuration not stated) | 4.57 | –
10 | COc1ccc(C(=O)CC(=O)C(=O)Nc2cc([N+](=O)[O-])ccc2OC)cc1 | -1.07 | –
11 | O=C(NCc1ccc(Cl)cc1)NCc1ccc(Cl)cc1 | 9.02 | –
12 | Cc1ccc(F)c(S(=O)(=O)NC(=O)C2(C)CCN2C(=O)c2ccco2)c1 (configuration not stated) | 2.85 | –
13 | COC(=O)c1ccc(CN2C(=O)C(Cc3ccccc3)ON=C2c2ncccc2C)o1 (configuration not stated) | -9.92 | –
14 | O=C(Cn1cc(C(F)(F)F)ccc1=O)N/N=C/c1ccc(Cl)cc1Cl | -21.2 | –
15 | O=C(Nc1ccccc1N1CCN(c2ccccc2)CC1)c1cccc(F)c1 | – | 11.6 µM (active)
16 | CCN(CC(=O)Nc1ccc2c(c1)OCCO2)Cc1cc(=O)oc2cc(C)c(C)cc12 | – | 5.17 µM (active)
17 | CC(=O)c1cccc(-c2cnc3c(NC=O)cc(-c4cccc(C(=O)N(C)C)c4)cn23)c1 | 14.1 | –
18 | O=C(CCn1c(=O)c2ccccc2n(Cc2ccc(Cl)cc2)c1=O)NCc1ccc2c(c1)OCO2 | -6.5 | –
19 | O=C(Nc1ccc(-c2nnc(-c3ccccc3)o2)cc1)C1CCCO1 (configuration not stated) | – | 8.2 µM (active)
20 | O=C(NCCc1ccc(Cl)cc1)c1cccc(N2CCCC2=O)c1 | -5.68 | –
21 | O=C(NCCN1CCOCC1)c1ccc2c(c1)N(Cc1cccc(Cl)c1)C(=O)c1ccccc1S2(=O)=O | 29.9 | –

Row | Structure (SMILES) | activity change, negative = cytotoxicity [%] | Potency
22 | COc1ccc(NC(=O)C(c2ccncc2)n2c(=O)c(-c3cc4ccccc4[nH]3)nc3ccccc32)cc1 (configuration not stated) | -0.812 | –
23 | N#Cc1cnn2cc(CCN3CCOCC3)c(-c3ccc(F)cc3)nc12 | -3.16 | –
24 | Cn1cccc1Cc1nnc(SCC(=O)NCCc2ccccc2)n1-c1ccc(F)cc1 | -0.962 | –
25 | CCS(=O)(=O)N1CCc2cc(C(=O)NCc3ccc(OC)cc3)ccc21 | 3.83 | –
26 | C[C@@H]1CN([C@@H](C)CO)C(=O)c2c(c3ccccc3n2C)-c2ccccc2CO[C@H]1CN(C)C(=O)C1CC1 | 2.91 | –
27 | Nc1c(C(=O)Nc2ccc3c(c2)OCCO3)nnn1Cc1ccccc1 | -12.8 | –
28 | CCOc1cc(/C=N/NC(=O)c2c(C)nc3ccc(Cl)cn23)ccc1O | 18 | –
29 | Cc1ccccc1-c1ccc2c(c1)O[C@@H](CN(C)Cc1ccc(C(=O)O)cc1)[C@@H](C)CN([C@H](C)CO)S2(=O)=O | -0.477 | –
30 | O=C(Nc1cnn(Cc2ccc(Cl)cc2)c1)C1CCCC1 | – | 20.6 µM (active)
31 | CC(C)CN1C(=O)CN(S(C)(=O)=O)CC1(C)C(=O)NCc1ccccc1 (configuration not stated) | 10.6 | –
32 | CCN(c1ccc2c(c1)OCO2)S(=O)(=O)c1cc(Br)cc2c1N(C(=O)C1CC1)CC2 | – | 5.17 µM (active)
33 | O=C(Nc1ccc(Br)cn1)c1ccc([N+](=O)[O-])o1 | -28.8 | –
34 | O=C(NCc1ccccc1)C1CNCC(C(=O)NCc2ccccc2)C1 (configuration not stated) | 19.2 | –
35 | CCN(CC(=O)Nc1ccccc1OC)C(=O)CC1CC2CCC1C2 (configuration not stated) | – | 16.4 µM (active)
36 | Cc1onc(-c2ccc(F)cc2F)c1C(=O)Nc1cccc(C(F)(F)F)c1 | -23.5 | –
37 | Cc1ccc(-c2cc(-c3coc4ccccc4c3=O)c3c(n2)-c2cc(Cl)ccc2OC3)cc1 | 23.8 | –
38 | O=C1CC2(CCN(C(=O)COc3ccc(F)cc3)CC2)Oc2ccccc21 | -11.3 | –
39 | Cc1cccc(-n2ncc(C(=O)N3CCN(c4ccc(Cl)cc4)CC3)c2C2CCN(C(=O)OC(C)(C)C)CC2)c1 | -29.7 | –
40 | Nc1ccc(C(=O)N2CCN(S(=O)(=O)c3ccc(Cl)cc3)CC2)cc1[N+](=O)[O-] | -19.1 | –
41 | CCC(C)NC(=O)c1ccccc1NC(=O)c1ccccc1N(C)S(C)(=O)=O (configuration not stated) | 0 | –
42 | CS(=O)(=O)N(Cc1nc2sc3c(c2c(=O)[nH]1)CCCC3)C1CCCCC1 | – | 16.4 µM (active)

Row | Structure (SMILES) | activity change, negative = cytotoxicity [%] | Potency
43 | COc1ccc(NC(=O)C2Cc3c(-c4ccc5c(c4)OCO5)ccnc3O2)cn1 (configuration not stated) | – | 20.6 µM (active)
44 | COc1ccccc1CNC(=O)c1ccccc1NC(=O)c1nsc2ccccc12 | -0.717 | –
45 | Cc1ccc(-c2nc3cccc(C)n3c2Nc2ccc3c(c2)OCCO3)cc1 | -6.68 | –
46 | COc1ccc(/C=C(\C#N)c2c[nH]c3ccccc23)cc1 | – | 1.3 µM (active)
47 | COc1cc2nc(NCC(C)c3ccccc3)n3nc(-c4ccccc4)nc3c2cc1OC (configuration not stated) | -3.41 | –
48 | CCCn1nc(C(=O)OCc2nc(N)nc(Nc3ccccc3C)n2)c2ccccc2c1=O | – | 20.6 µM (active)
49 | CCC(C(=O)Nc1cccc(Cl)c1C)n1nc(-c2ccc(C)cc2)ccc1=O (configuration not stated) | 0 | –
50 | COc1ccc(C(=O)NNC(=S)NC(=O)c2ccccc2)cc1 | -22.6 | –
51 | CCC(=O)N1c2ccccc2CC1C(=O)N1CCN(c2ccccc2F)CC1 (configuration not stated) | -0.299 | –
52 | Cc1ccc(C(=O)Nc2ccc(C(=O)O)cc2)cc1S(=O)(=O)Nc1ccccc1 | 1.49 | –
53 | CSc1n[nH]c(-c2ccco2)n1 | -8.81 | –
54 | COc1ccc(Cl)cc1NC(=O)CSc1nc2ccccc2c2nc(-c3ccccc3)nn12 | 2.49 | –
55 | CC(=O)c1cccc(-c2cnc3c(NC=O)cc(-c4ccc(N5CCN(C)CC5)cc4)cn23)c1 | 1 | –
56 | CC1(C)Cc2ccccc2-c2c[nH]c(=O)n21 | -2.99 | –
57 | COCCn1c(C)cc(C2=NNC(=Nc3ccc(F)cc3)SC2)c1C | – | 10.3 µM (active)
58 | COc1cccc(/C=N/NC(=O)c2cccc([N+](=O)[O-])c2)c1OS(=O)(=O)c1ccc(C)cc1 | – | 16.4 µM (active)
59 | CC(=O)Nc1ccc(C=CC(=O)c2ccc([N+](=O)[O-])cc2)cc1 | -4.54 | –
60 | Cc1cc2oc(=O)cc(CN(C)Cc3ccccc3)c2cc1Cl | 0.451 | –
61 | O=C(OCc1nc2ccccc2[nH]1)C1CCCCC1 | 27.9 | –
62 | CC(C)n1ncc2c(C(=O)NCc3ccccc3CN(C)C)cc(C3CC3)nc21 | 28.4 | –
